# Measured values: PubChem BioAssay
# A number with no mark means an inactive call. Activity calls are given as the source filed them.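 How the source made its calls, unless noted: active means mean inhibition above 46.68%, the untreated control wells mean plus 3 SD; inactive means the rest.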
# Assays:
# [1] = biological target: Nuclear receptor coactivator 1 (Homo sapiens) (UniProt Q15788); assay: SRC1 coactivator transcriptional activity inhibitors, confirmation, cell-based, luminescence, quadruplicate (AID 588820); details: HEK293 GAL4-SRC1 luciferase reporter, at 3.6 µM, active compounds read high;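 further: 0% = DMSO wells and 100% = gossypol 36 µM treated wells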
# Nuclear receptor coactivator 1 (Homo sapiens), sequence (Q15788 whole entry, looked up, the tested form may be a part): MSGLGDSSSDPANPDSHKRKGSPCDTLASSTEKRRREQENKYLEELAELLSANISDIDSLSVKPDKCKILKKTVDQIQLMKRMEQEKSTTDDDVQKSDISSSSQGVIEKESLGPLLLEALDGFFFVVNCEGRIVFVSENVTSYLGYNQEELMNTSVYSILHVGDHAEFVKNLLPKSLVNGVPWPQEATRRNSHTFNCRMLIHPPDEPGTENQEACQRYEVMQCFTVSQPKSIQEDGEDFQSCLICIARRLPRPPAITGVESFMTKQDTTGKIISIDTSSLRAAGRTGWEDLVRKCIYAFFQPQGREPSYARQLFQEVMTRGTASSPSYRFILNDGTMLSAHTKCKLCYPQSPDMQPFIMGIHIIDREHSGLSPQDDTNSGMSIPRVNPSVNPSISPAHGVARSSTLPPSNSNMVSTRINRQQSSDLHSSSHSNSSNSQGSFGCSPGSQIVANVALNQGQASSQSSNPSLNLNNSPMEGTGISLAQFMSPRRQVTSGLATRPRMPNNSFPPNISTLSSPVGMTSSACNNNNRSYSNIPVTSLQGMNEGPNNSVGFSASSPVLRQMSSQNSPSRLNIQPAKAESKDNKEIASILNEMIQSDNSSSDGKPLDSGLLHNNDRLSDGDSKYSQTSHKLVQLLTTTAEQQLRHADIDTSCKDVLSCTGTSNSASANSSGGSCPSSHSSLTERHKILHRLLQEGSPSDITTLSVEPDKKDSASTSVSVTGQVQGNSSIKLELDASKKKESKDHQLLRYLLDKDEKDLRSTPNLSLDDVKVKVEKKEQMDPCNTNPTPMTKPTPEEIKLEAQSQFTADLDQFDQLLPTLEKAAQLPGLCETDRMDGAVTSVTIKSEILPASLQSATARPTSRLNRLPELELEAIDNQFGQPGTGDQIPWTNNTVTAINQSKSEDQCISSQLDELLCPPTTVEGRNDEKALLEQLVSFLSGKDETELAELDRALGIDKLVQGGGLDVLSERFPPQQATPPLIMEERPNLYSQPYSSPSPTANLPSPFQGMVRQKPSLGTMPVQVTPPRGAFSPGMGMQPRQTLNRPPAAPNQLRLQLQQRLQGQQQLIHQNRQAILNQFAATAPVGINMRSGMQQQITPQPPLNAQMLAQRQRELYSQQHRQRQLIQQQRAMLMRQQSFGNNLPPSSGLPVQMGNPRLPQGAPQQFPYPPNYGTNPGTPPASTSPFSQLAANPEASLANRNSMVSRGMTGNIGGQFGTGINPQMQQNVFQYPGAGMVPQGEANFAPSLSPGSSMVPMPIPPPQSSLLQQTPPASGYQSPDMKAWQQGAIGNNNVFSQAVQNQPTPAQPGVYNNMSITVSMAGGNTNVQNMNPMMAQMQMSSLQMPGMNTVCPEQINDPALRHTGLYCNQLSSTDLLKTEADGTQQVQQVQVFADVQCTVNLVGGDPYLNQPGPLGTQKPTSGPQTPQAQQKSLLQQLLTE
# [2] = VP16 transactivation inhibitors, counter-screen for SRC1 inhibitor project, cell-based, luminescence, high throughput (AID 588824; in the data active means inhibition above about 25%); details: cell-based VP16 transactivation luciferase luminescence; at 3.6 µM; active compounds read high
# [3] = StAR promoter reporter inhibitors, counter-screen for LRH-1 inverse agonist project, cell-based, luminescence, high throughput (AID 651611; in the data active means inhibition above about 28%); details: StAR promoter luciferase reporter counterscreen, at 3.6 µM, active compounds read high
# [4] = biological target: Nuclear receptor subfamily 5 group A member 2 (Homo sapiens) (UniProt O00482); assay: LRH-1 (NR5A2) inverse agonists, retest, confirmation, cell-based, luminescence (AID 651613; in the data active means inhibition above about 42%;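 further: HEK293T cells co-transfected with LRH-1 and StAR promoter luciferase reporter; 0% = vehicle wells and 100% = parental cells lacking receptor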); details: cell-based LRH-1 luciferase reporter, inverse agonism; at 3.6 µM; active compounds read high
# Nuclear receptor subfamily 5 group A member 2 (Homo sapiens), sequence (O00482 whole entry, looked up): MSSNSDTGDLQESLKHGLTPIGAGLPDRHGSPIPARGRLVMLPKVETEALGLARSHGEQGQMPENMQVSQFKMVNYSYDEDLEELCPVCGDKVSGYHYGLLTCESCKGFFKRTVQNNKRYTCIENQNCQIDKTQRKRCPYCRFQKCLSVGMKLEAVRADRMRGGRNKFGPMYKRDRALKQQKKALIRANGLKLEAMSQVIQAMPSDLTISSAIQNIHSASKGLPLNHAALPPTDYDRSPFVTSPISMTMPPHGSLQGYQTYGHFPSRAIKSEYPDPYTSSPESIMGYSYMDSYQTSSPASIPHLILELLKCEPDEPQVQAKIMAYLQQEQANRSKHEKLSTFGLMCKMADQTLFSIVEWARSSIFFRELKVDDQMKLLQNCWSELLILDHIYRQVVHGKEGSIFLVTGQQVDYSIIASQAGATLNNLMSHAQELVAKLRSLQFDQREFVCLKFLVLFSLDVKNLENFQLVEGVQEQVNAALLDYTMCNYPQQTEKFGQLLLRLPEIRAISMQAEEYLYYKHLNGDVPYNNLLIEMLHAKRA
# [5] = biological target: Steroidogenic factor 1 (Homo sapiens) (UniProt Q13285); assay: SF1 (NR5A1) inverse agonists, counter-screen for LRH-1 inverse agonist project, cell-based, luminescence, high throughput (AID 651614; in the data active means inhibition above about 44%;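 further: cells cotransfected with StAR promoter reporter and SF1 expression vector; 0% = vehicle on cells with receptor and 100% = vehicle on cells lacking receptor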); details: cell-based SF1 luciferase reporter, at 3.6 µM, active compounds read high
# Steroidogenic factor 1 (Homo sapiens), sequence (Q13285 whole entry, looked up, the tested form may be a part): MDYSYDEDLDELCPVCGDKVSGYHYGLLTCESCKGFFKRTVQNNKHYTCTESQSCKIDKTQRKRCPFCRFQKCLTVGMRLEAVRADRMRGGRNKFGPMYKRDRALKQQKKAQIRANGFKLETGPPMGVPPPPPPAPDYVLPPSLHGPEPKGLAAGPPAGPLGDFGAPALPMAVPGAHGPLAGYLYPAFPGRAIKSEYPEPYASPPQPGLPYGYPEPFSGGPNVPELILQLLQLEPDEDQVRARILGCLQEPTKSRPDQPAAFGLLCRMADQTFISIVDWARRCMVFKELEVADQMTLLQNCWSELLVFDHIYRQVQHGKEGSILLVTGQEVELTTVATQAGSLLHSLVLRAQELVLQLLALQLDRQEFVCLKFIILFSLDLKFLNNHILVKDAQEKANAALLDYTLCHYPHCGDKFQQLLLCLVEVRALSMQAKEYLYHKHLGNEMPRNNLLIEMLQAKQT
# [6] = VP16 transactivation reporter inhibitors, counter-screen for LRH-1 inverse agonist project, cell-based, luminescence, high throughput (AID 651615; in the data active means inhibition above about 33%); details: Gal4-VP16 luciferase reporter cells, at 3.6 µM, active compounds read high
SMILES,inhibition [1] [%],inhibition [2],inhibition [3],inhibition [4],inhibition [5],inhibition [6]
CCOc1cc(/C=N/Nc2nc3ccccc3[nH]2)cc(Br)c1OCC(=O)N(C)C,-9.77,-3.09%,,,,
CC(=O)c1cn(CC(=O)Nc2cccc(C)c2C)c2ccccc12,-15.8,13%,,,,
COc1ccc2c(C#N)c3ccccn3c2c1,37.4,7.81%,,,,
CC(Oc1ccc(F)cc1)C(=O)Nc1cc(S(=O)(=O)N2CCCCC2)ccc1N1CCOCC1 (stereo unspecified),-3.38,6%,,,,
C=CCn1c(SCC(=O)Nc2ccccc2F)nc2ccccc2c1=O,2.78,-1.24%,,,,
Cc1ccc(O)c(Nc2ncnc3ccc([N+](=O)[O-])cc23)c1,17.6,23.6%,,,,
COc1ccc(C(C(=O)NCC2CCCO2)N(Cc2cccs2)C(=O)c2snc(C(N)=O)c2N)cc1 (stereo unspecified),-52.6,-8.57%,,,,
CCc1noc(C)c1C(=O)Nc1ccccc1N1CCOCC1,-11,1.51%,,,,
CC(C)Cn1c(N)c(C(=O)COC(=O)c2cc3ccccc3cc2O)c(=O)n(C)c1=O,14.6,8.44%,,,,
Cc1cccc(NC(=O)CSCC(=O)N2CCCc3ccccc32)c1,-14.1,-4.48%,,,,
N#Cc1c(N)nc2c(c1-c1ccc(F)cc1)CCC2,-6.03,-10.2%,,,,
O=C1NC2(CCN(Cc3ccccc3)CC2)Oc2ccccc21,-21.7,-3.3%,,,,
CCCCCCCCCCOC(=O)Cn1c(COc2ccccc2C)[n+](C)c2ccccc21,-8.25,6.65%,-2.25%,42.2% (active),38.4%,38.9% (active)
CCOC(=O)c1cc(C#N)c(N2CCN(C(=O)c3cccc(C(F)(F)F)c3)CC2)nc1C(F)(F)F,15.6,29.2% (active),15.5%,48.8% (active),51.3% (active),32.3% (active)
Cc1cc(C)c(CN2CCN(C(=O)Cn3cnc4c(NCc5ccccc5)ncnc43)CC2)c(C)c1,-9.2,43.4% (active),35% (active),54.1% (active),57.5% (active),57.9% (active)
O=C(NCc1ccccc1)c1cccc(NC(=O)c2ccccc2)c1,-0.73,39.8% (active),32.8% (active),52.4% (active),59.2% (active),62% (active)
COc1ccc(NC(=O)C2Cc3c(-c4ccc5c(c4)OCO5)ccnc3O2)cc1OC (stereo unspecified),0.9,34% (active),27.9% (active),53.5% (active),61.1% (active),43.5% (active)
CCc1c(C)nc2ncnn2c1NCCc1ccc(OC)cc1,-21.1,28.3% (active),46.9% (active),53.9% (active),66.2% (active),42.2% (active)
CCN(CC(=O)Nc1ccc(NC(C)=O)cc1)C(=O)C1(c2ccc(Cl)cc2)CCC1,16.1,9.61%,-2.92%,40.1%,27.4%,11.8%
CN1CCN(c2ccc(CNS(=O)(=O)Cc3cccc(C(F)(F)F)c3)cc2)CC1,-13.6,26.4% (active),15.4%,69.8% (active),68.1% (active),40.1% (active)
COc1ccc(-c2coc3c(C(=O)NCc4ccc(OC)c(OC)c4)cccc23)c(C)c1,-32,41.2% (active),28% (active),80.8% (active),49% (active),57.8% (active)
CC(=O)Nc1ccccc1OCC(=O)c1cc(C)n(Cc2cccs2)c1C,-59.8,39.3% (active),28.7% (active),21.5%,47.4% (active),39.6% (active)
Cc1ccc2occ(/C=N/NC(=O)c3ccccc3O)c(=O)c2c1,5.51,13.2%,14.5%,3.45%,2%,25%
CC(=O)Nc1ccc(Nc2c3ccccc3nc3ccccc23)cc1,22.8,39.4% (active),62.5% (active),106% (active),69.6% (active),72.8% (active)
